Source: the supplement of paper PMC10849652
Targets with a hit are over-represented here; the source holds about 7,900 in all. About 0.6% of all pairs of compound and target were hits.

Key:
Assay in all cases: log2 fold change, soluble protein after heating vs DMSO (PISA); higher = thermal stabilisation; K562 cells, 10 uM, 30 min; active = over 0.2 and 3.5 SD of the protein, either way, in both replicates (recomputed)
[1] = compound: NC(=O)Nc1cc(-c2cccc(F)c2)sc1C(=O)N[C@H]1CCCNC1
Procedure, shortened: (§1)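 K562 cells (2×10^6 cells/mL) were treated with 10 μM compound for 30 min, and aliquots were heated for 3 min over 48°C-58°C. Pooled aliquots were extracted in PBS with 0.5% NP-40 at 4°C, and the supernatant after 21,000xg for 90 min was measured by TMTpro 16plex LC-MS/MS with channel sums equalised. Reported thermal stability, relative to control samples and from duplicates, is a log2 fold change.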

[2] = compound: NC(=O)c1cnc(N[C@@H]2CCCC[C@@H]2N)nc1Nc1cccc(-n2nccn2)c1
Procedure, shortened: as §1

[3] = compound: NC1(c2ccc(-c3nc4ccn5c(=O)[nH]nc5c4cc3-c3ccccc3)cc2)CCC1
Procedure, shortened: as §1

[4] = compound: NCC(=O)Nc1ccc(-n2nc(C(F)(F)F)cc2-c2ccc3c(ccc4ccccc43)c2)cc1
Procedure, shortened: as §1

entinostat = compound: Nc1ccccc1NC(=O)c1ccc(CNC(=O)OCc2cccnc2)cc1 [entinostat]
Procedure, shortened: as §1

vorinostat = compound: O=C(CCCCCCC(=O)Nc1ccccc1)NO [vorinostat]
Procedure, shortened: as §1

citarinostat = compound: O=C(CCCCCCNC(=O)c1cnc(N(c2ccccc2)c2ccccc2Cl)nc1)NO [citarinostat]
Procedure, shortened: as §1

silmitasertib = compound: O=C(O)c1ccc2c(c1)nc(Nc1cccc(Cl)c1)c1ccncc12 [silmitasertib]
Procedure, shortened: as §1

[5] = compound: O=C1NC(=O)C(c2cnc3ccccn23)=C1c1cn2c3c(cc(F)cc13)CN(C(=O)N1CCCCC1)CC2
Procedure, shortened: as §1

[6] = compound: c1cc(OCCN2CCCCC2)cc(-c2n[nH]c3ccc(-c4nnc[nH]4)cc23)c1
Procedure, shortened: as §1

Measured: log2 fold change

UBC (UniProt P0CG48)
inactive: [1] -0.003 | [2] -0.022 | [3] 0.214 | [4] 0.01 | entinostat -0.023 | vorinostat -0.11 | citarinostat -0.13 | silmitasertib -0.076 | [5] -0.117 | [6] -0.068

XPO6 (UniProt Q96QU8)
inactive: [1] 0.068 | [2] -0.103 | [3] -0.154 | [4] -0.118 | entinostat 0.025 | vorinostat 0.048 | citarinostat 0.085 | silmitasertib 0.01 | [5] 0.099 | [6] -0.038

WDR47 (UniProt O94967)
inactive: [1] 0.072 | [2] -0.023 | [4] -0.065 | entinostat 0.002 | vorinostat -0.014 | citarinostat 0.014 | silmitasertib 0.089 | [5] 0.004 | [6] 0.282
active: [3] -0.224

TMEM192 (UniProt Q8IY95)
active: [3] -0.374
inactive: [1] 0 | [2] -0.01 | [4] 0.01 | entinostat -0.017 | vorinostat -0.061 | citarinostat -0.02 | silmitasertib 0.037 | [5] 0.03 | [6] -0.005

TMEM177 (UniProt Q53S58)
active: [4] 0.347
inactive: [1] -0.014 | [2] -0.008 | [3] -0.043 | entinostat -0.021 | vorinostat -0.048 | citarinostat 0.068 | silmitasertib -0.019 | [5] 0.048 | [6] -0.042

TXN2 (UniProt Q99757)
Sequence of UniProt Q99757 (Q99757 whole entry, looked up): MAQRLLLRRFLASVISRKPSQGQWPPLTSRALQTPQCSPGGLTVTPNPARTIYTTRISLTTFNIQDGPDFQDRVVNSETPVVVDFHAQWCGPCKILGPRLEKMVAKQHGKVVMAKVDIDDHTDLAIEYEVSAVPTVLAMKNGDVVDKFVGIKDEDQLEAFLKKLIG
inactive: [1] -0.039 | [2] -0.009 | [3] 0.088 | [4] 0.049 | entinostat 0.023 | vorinostat -0.072 | citarinostat 0.054 | silmitasertib -0.072 | [5] -0.09 | [6] -0.036

TRIM28 (UniProt Q13263)
inactive: [1] -0.006 | [2] -0.008 | [3] -0.038 | [4] -0.007 | entinostat 0.038 | vorinostat 0.032 | citarinostat 0.036 | silmitasertib 0.036 | [5] -0.048 | [6] -0.009

UFL1 (UniProt O94874)
inactive: [1] -0.06 | [2] -0.013 | [3] -0.107 | [4] -0.066 | entinostat 0.059 | vorinostat 0.074 | citarinostat 0.063 | silmitasertib 0.029 | [5] -0.013 | [6] -0.048

VPS41 (UniProt P49754)
active: [3] -0.267
inactive: [1] -0.006 | [2] -0.163 | [4] -0.163 | entinostat 0.083 | vorinostat 0.072 | citarinostat 0.082 | silmitasertib -0.006 | [5] -0.046 | [6] -0.056

TPP1 (UniProt O14773)
Sequence of UniProt O14773 (O14773 whole entry, looked up): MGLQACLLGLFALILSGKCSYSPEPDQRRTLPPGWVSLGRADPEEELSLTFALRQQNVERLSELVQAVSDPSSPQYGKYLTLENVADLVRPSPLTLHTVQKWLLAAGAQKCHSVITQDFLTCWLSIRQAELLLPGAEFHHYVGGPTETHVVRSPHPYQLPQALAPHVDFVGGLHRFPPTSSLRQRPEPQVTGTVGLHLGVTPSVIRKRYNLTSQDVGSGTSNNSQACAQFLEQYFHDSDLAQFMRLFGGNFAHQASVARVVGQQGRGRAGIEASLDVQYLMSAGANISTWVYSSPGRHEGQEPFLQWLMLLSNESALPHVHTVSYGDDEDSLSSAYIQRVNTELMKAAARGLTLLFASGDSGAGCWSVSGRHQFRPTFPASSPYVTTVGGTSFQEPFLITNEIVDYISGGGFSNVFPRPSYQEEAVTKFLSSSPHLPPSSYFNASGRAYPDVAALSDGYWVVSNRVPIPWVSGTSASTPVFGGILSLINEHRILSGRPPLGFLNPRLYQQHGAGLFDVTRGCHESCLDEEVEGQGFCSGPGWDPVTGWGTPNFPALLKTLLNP
inactive: [1] -0.036 | [2] -0.037 | [3] -0.174 | [4] -0.08 | entinostat 0.036 | vorinostat 0.031 | citarinostat 0.035 | silmitasertib -0.036 | [5] -0.014 | [6] -0.091

VPS52 (UniProt Q8N1B4)
inactive: [1] 0.065 | [2] -0.005 | [3] -0.132 | [4] -0.039 | entinostat 0.037 | vorinostat 0.086 | citarinostat 0.015 | silmitasertib 0.08 | [5] 0.02 | [6] 0.016

USP7 (UniProt Q93009)
inactive: [1] -0.039 | [2] -0.062 | [3] -0.263 | [4] -0.07 | entinostat 0.097 | vorinostat 0.182 | citarinostat 0.096 | silmitasertib -0.028 | [5] -0.037 | [6] 0.046

TRAPPC13 isoform 5 (UniProt A5PLN9)
Sequence of UniProt A5PLN9 (A5PLN9 whole entry, looked up): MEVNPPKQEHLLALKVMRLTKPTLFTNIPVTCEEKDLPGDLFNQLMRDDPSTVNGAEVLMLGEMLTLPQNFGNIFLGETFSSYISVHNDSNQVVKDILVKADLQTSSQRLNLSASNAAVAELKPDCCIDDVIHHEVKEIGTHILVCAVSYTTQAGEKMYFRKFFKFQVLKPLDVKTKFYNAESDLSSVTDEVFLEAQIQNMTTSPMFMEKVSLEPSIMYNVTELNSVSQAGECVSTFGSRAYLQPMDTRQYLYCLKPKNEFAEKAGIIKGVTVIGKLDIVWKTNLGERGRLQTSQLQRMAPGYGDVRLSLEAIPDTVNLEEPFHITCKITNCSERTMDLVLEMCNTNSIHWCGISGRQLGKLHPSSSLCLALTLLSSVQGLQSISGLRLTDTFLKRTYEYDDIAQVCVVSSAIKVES
inactive: [1] -0.01 | [2] -0.248 | [3] -0.269 | [4] -0.148 | entinostat 0.045 | vorinostat 0.079 | citarinostat 0.136 | silmitasertib 0.017 | [5] -0.016 | [6] -0.13

TRMT61A (UniProt Q96FX7)
Sequence of UniProt Q96FX7 (Q96FX7 whole entry, looked up): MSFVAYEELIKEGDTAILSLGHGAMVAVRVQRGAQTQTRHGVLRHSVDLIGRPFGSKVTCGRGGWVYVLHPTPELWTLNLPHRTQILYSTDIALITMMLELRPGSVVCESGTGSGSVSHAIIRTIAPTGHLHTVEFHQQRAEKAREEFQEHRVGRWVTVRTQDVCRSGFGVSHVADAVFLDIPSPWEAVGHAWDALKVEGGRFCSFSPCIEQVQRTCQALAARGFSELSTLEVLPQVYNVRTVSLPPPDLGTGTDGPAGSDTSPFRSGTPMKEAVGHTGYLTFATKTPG
inactive: [1] 0.027 | [2] 0.017 | [3] 0.17 | [4] 0.101 | entinostat -0.029 | vorinostat 0.03 | citarinostat 0.005 | silmitasertib 0.099 | [5] 0.293 | [6] -0.146

WARS2 (UniProt Q9UGM6)
Sequence of UniProt Q9UGM6 (Q9UGM6 whole entry, looked up): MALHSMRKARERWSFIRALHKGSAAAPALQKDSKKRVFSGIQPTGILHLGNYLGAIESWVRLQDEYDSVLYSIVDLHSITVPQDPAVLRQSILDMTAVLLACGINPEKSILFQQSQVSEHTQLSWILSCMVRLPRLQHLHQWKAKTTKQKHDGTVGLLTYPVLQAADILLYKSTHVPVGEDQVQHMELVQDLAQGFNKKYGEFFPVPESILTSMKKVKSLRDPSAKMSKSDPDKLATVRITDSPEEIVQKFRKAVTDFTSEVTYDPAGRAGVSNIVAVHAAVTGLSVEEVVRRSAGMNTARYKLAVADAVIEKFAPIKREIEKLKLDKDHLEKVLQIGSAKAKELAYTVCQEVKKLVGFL
inactive: [1] -0.082 | [2] -0.019 | [3] -0.101 | [4] -0.08 | entinostat 0.076 | vorinostat 0.037 | citarinostat 0.095 | silmitasertib 0.07 | [5] 0.01 | [6] -0.023

TRAPPC6B (UniProt Q86SZ2)
Sequence of UniProt Q86SZ2 (Q86SZ2 whole entry, looked up): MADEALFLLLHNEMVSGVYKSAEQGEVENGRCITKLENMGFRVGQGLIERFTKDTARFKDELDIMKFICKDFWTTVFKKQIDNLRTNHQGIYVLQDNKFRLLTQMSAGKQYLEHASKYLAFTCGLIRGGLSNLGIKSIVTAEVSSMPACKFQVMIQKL
inactive: [1] 0.025 | [2] 0.016 | [3] -0.025 | [4] 0.007 | entinostat 0.066 | vorinostat 0.013 | citarinostat 0.046 | silmitasertib 0.001 | [5] 0.143 | [6] -0.058

UBE4A isoform 2 (UniProt Q14139)
Sequence of UniProt Q14139 (Q14139 whole entry, looked up): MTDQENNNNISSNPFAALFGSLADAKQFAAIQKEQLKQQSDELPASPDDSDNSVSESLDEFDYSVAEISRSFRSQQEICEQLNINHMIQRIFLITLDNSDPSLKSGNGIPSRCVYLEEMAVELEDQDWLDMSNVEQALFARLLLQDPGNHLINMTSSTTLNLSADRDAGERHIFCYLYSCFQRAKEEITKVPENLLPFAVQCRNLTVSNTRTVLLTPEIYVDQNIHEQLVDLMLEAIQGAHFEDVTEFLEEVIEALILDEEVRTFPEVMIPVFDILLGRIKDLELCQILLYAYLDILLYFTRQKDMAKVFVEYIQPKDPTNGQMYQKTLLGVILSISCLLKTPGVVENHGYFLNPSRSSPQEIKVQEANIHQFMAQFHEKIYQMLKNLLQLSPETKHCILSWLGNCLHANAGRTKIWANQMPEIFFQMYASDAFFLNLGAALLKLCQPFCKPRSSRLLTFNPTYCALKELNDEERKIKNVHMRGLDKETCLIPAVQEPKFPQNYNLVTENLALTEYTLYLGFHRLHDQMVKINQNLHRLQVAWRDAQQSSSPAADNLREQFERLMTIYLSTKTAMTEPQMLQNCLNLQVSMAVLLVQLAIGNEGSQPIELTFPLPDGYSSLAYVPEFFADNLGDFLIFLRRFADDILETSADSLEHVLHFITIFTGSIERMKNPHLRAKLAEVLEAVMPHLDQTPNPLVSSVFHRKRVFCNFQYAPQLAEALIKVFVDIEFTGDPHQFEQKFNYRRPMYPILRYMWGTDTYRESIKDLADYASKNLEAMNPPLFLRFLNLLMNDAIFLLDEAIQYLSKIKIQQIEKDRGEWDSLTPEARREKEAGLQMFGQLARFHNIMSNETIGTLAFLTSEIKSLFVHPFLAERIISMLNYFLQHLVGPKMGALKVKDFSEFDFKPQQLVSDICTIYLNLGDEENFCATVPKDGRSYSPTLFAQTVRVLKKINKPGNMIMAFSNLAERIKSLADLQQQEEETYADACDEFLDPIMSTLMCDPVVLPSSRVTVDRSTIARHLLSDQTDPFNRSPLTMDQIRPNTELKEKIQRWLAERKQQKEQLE
inactive: [1] -0.017 | [2] 0.01 | [3] -0.136 | [4] 0.001 | entinostat 0.146 | vorinostat 0.133 | citarinostat 0.059 | silmitasertib 0.117 | [5] 0.026 | [6] -0.014

TPR (UniProt P12270)
active: silmitasertib 0.3
inactive: [1] 0.09 | [2] -0.039 | [3] 0.06 | [4] -0.032 | entinostat -0.019 | vorinostat -0.084 | citarinostat 0.008 | [5] 0.085 | [6] 0.005

TRIP10 isoform 2 (UniProt Q15642)
inactive: [1] -0.067 | [2] 0.057 | [3] -0.065 | entinostat -0.2 | vorinostat 0.026 | citarinostat -0.11 | silmitasertib -0.065 | [5] -0.052 | [6] 0.008
active: [4] -0.849

VTI1A (UniProt Q96AJ9)
inactive: [1] -0.07 | [2] 0.014 | [3] -0.125 | [4] -0.014 | entinostat -0.009 | vorinostat 0.028 | citarinostat -0.016 | silmitasertib 0.051 | [5] -0.01 | [6] -0.039

VAMP7 (UniProt P51809)
inactive: [1] -0.029 | [2] 0.001 | [3] -0.176 | [4] -0.069 | entinostat 0.009 | vorinostat 0.025 | citarinostat 0.086 | silmitasertib 0.027 | [5] -0.058 | [6] 0.026

TTI2 (UniProt Q6NXR4)
Sequence of UniProt Q6NXR4 (Q6NXR4 whole entry, looked up): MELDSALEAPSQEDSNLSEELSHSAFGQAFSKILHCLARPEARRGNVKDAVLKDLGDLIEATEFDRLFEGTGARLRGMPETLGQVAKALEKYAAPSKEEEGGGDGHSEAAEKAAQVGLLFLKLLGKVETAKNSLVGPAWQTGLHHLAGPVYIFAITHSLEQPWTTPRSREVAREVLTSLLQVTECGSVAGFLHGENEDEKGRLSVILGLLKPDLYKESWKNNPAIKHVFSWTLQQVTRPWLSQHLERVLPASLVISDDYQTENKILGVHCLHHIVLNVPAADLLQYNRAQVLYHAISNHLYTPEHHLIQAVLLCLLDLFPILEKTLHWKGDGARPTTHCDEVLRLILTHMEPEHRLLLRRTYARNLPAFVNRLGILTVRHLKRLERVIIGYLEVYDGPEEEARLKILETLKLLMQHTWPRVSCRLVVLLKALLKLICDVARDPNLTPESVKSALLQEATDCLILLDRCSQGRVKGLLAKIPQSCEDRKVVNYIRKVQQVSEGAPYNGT
inactive: [1] 0.024 | [2] -0.038 | [3] 0.016 | [4] -0.074 | entinostat -0.004 | citarinostat -0.035 | silmitasertib -0.047 | [5] 0.059 | [6] -0.023

TXNL4B (UniProt Q9NX01)
Sequence of UniProt Q9NX01 (Q9NX01 whole entry, looked up): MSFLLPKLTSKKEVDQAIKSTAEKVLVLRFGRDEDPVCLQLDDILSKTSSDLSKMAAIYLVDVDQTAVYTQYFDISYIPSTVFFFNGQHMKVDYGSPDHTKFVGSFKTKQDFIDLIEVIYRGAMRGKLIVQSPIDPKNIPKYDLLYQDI
active: [4] 0.709
inactive: [1] 0.098 | [2] -0.112 | [3] -0.035 | entinostat -0.024 | vorinostat 0.02 | citarinostat 0.029 | silmitasertib 0.118 | [6] 0.117

UBR2 (UniProt Q8IWV8)
inactive: [1] -0.007 | [2] 0.038 | [3] 0.039 | [4] 0.007 | entinostat 0.049 | vorinostat 0.137 | citarinostat 0.05 | silmitasertib 0.061 | [5] 0.044 | [6] -0.14

VPS72 isoform 2 (UniProt Q15906)
Sequence of UniProt Q15906 (Q15906 whole entry, looked up): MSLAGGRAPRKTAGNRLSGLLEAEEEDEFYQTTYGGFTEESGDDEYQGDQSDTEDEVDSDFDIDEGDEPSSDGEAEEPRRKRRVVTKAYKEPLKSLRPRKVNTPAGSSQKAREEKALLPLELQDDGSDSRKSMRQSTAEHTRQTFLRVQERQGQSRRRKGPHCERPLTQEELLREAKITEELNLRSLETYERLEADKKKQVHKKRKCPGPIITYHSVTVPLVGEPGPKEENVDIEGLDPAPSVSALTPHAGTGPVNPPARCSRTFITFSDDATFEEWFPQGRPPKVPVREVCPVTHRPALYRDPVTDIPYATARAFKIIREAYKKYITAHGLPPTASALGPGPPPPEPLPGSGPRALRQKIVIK
inactive: [1] 0.092 | [2] -0.226 | [3] -0.117 | [4] 0.037 | entinostat -0.032 | citarinostat 0.102 | silmitasertib 0.199 | [5] -0.157 | [6] -0.116

WASHC5 (UniProt Q12768)
active: [3] -0.232
inactive: [1] 0 | [2] -0.011 | [4] -0.047 | entinostat 0.04 | vorinostat 0.022 | citarinostat 0.074 | silmitasertib 0.045 | [5] 0.038 | [6] -0.012

VKORC1 (UniProt Q9BQB6)
inactive: [1] -0.006 | [2] 0 | [3] -0.054 | [4] -0.114 | entinostat 0.025 | vorinostat -0.034 | citarinostat 0.001 | silmitasertib -0.023 | [6] 0.073

TTC33 (UniProt Q6PID6)
inactive: [1] -0.1 | [2] -0.158 | [3] -0.197 | [4] -0.133 | entinostat -0.123 | vorinostat -0.072 | citarinostat -0.038 | silmitasertib 0.151 | [5] -0.08 | [6] 0.003

UTP14A (UniProt Q9BVJ6)
inactive: [1] 0.079 | [2] 0.048 | [3] 0.083 | [4] 0.076 | entinostat 0.012 | vorinostat 0 | citarinostat -0.04 | silmitasertib 0.128 | [5] 0.082 | [6] -0.092

UFD1 isoform 1 (UniProt Q92890)
Sequence of UniProt Q92890 (Q92890 whole entry, looked up): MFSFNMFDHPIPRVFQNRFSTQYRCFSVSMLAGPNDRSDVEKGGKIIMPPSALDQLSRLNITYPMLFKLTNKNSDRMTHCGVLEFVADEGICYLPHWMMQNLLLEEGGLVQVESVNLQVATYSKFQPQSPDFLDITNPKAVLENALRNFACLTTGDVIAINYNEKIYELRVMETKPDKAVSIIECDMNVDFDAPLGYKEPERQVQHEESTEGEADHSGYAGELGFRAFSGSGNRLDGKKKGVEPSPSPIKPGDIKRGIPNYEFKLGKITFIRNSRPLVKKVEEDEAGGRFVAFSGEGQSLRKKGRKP
inactive: [1] -0.001 | [2] -0.015 | [3] -0.03 | [4] -0.001 | entinostat 0.01 | vorinostat 0.003 | citarinostat 0.061 | silmitasertib -0.014 | [5] 0.014 | [6] 0.034

UBAP1 isoform 4 (UniProt Q9NZ09)
Sequence of UniProt Q9NZ09 (Q9NZ09 whole entry, looked up): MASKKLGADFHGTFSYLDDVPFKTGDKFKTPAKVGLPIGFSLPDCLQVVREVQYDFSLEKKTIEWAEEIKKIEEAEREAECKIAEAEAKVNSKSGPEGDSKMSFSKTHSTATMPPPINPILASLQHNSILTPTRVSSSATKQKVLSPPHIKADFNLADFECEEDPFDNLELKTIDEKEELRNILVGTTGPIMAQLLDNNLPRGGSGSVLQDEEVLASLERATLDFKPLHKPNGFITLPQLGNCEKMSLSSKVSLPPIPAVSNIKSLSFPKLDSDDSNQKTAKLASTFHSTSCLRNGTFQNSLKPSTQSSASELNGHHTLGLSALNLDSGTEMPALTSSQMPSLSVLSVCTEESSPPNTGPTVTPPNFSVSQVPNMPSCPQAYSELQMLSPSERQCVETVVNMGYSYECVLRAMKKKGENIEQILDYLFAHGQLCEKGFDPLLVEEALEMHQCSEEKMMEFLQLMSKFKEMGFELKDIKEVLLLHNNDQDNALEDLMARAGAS
inactive: [1] -0.035 | [2] -0.005 | [3] -0.052 | [4] 0.002 | entinostat -0.027 | vorinostat -0.019 | citarinostat 0.193 | silmitasertib 0.064 | [5] -0.032 | [6] -0.049
